In the library only some 18% were active in any assay of this set; here they are far more common.
DT40 TDP1 no CPT = qHTS for Inhibitors of human tyrosyl-DNA phosphodiesterase 1 (TDP1): qHTS in cells in absence of CPT. Potency, µM (top dose mostly 46.2 µM), without a hit: top-dose activity change, negative = growth inhibition, most hits filed as inhibitors. DT40 Tdp1-/- hTDP1 cells, no CPT, ATP luminescence, 48 h. 15% of 420,000 active; further: potency means the concentration at half of the fitted maximal effect; nearly all actives have a fitted effect of over 55% in size
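Growth kinetics read by CellTiter-Glo luminescence after ≥48 hr at 37 °C. Cells: DT40 Tdp1-/- stably carrying human TDP1, 400 per well, compound exposure in the absence of CPT (DMSO vehicle).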
Six1-Eya2 inh = Six1/Eya2 interaction inhibition | Q15475+O00167 | AlphaScreen GST-Six1/His-Eya2 binding, biochemical; hits give low values | activity change, % (no concentration beside the values) | 0.56% of 360,000 active | AID 651725; in the data active means activity change below about -65%; inconclusive means mostly about -30% to -63%
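Homogeneous AlphaScreen proximity assay pairing GST-Six1 with His-tagged Eya2 (added as 5X mix: 250 nM and 500 nM) in 50 mM Tris pH 8.0, 300 mM NaCl, 1 mM TCEP. Glutathione donor and nickel acceptor beads; 1 h, 37 °C, dark.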
TDP1 inh = blocks human tyrosyl-DNA phosphodiesterase 1; Q9NUW8; recombinant TDP1, AlphaScreen DNA substrate cleavage; Potency, µM (top dose mostly 130 µM), for inactives: at the top dose activity change, negative = inhibition, actives largely listed as inhibitors; 0.28% of 350,000 active; AID 485290; further: potency means the concentration at half of the fitted maximal effect; nearly all actives have a fitted effect of over 40% in size
Target sequence (Q9NUW8 whole entry, looked up): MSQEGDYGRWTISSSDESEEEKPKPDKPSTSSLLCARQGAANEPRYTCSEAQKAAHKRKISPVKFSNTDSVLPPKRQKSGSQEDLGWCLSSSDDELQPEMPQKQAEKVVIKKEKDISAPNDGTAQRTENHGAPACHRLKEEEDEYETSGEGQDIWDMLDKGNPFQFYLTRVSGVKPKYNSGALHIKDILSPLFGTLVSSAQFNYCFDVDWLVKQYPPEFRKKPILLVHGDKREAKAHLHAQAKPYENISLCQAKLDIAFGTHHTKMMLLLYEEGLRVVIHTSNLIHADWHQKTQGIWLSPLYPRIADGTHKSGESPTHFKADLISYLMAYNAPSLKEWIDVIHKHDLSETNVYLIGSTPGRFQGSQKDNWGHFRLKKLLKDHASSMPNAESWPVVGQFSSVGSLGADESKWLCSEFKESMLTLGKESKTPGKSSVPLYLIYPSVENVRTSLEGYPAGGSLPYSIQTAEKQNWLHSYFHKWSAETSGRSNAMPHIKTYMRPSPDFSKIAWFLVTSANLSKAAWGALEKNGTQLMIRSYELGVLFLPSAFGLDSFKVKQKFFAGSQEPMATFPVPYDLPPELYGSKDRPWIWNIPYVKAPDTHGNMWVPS
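Recombinant human Tdp1 (E. coli-expressed, 1 nM final) preincubated with compounds 15 min at room temperature, then 5'-biotin/3'-phosphotyrosine-FITC DNA substrate (15 nM final) added for 5 min. AlphaScreen beads (10 ug/ml final) added 10 min; cleavage lowers signal.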
TDP1 cell CPT = growth inhibition of DT40 Tdp1-/-;hTDP1 cells with camptothecin (screen for TDP1 inhibitors). chicken DT40 Tdp1-/-;hTDP1 cells + 20 nM CPT, ATP luminescence, 48 h. Potency, µM (highest dose often 46.2 µM), inactives show top-dose activity change, negative = growth inhibition, usual class: inhibitors. 12% of 420,000 active. AID 686979; further: potency means the concentration at half of the fitted maximal effect; nearly all actives have a fitted effect of over 55% in size
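Chicken DT40 Tdp1-/- cells complemented with human TDP1, 400 cells/well, exposed to compounds plus 20 nM camptothecin for at least 48 h at 37 C; viability read as ATP content by CellTiter-Glo luminescence.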
IL-1B inflam inh = blocks inflammasome-driven IL-1 beta release. THP-1 LPS/ATP IL-1B secretion, AlphaLISA, 16 h; hits give low values. AID 743279. 4.7% of 360,000 active. activity change, % at 57.5 µM; in the data active means activity change below about -50%; inconclusive means mostly about -30% to -49%
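THP-1 cells pretreated 1 hr with compounds (up to 57.5 uM final), then stimulated with LPS (250 ng/mL final) plus ATP (1.25 mM final); secreted IL-1B measured by AlphaLISA after 16 hr, decreased signal indicating inhibition.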
CtBP-E1A inh = inhibitors of CtBP/E1A interaction; AlphaScreen GST-E1A/His-CtBP binding, 1536-well; hits give low values; activity change, % (test concentration not listed); 0.49% of 340,000 active; AID 651724; in the data active means activity change below about -65%; inconclusive means mostly about -30% to -63%
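Steps: dispense buffer (Tris pH 8.0, NaCl 300 mM, TCEP 1 mM, BSA, Tween 20); add 5X protein mix (GST-E1A, His-CtBP, 125 nM each); pin 23 nL compound; 2 h at 37 °C, dark; add 5X beads (50 ug/mL); 1 h; read.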
* = called active by the depositor. Unless noted, the call rests on the fitted dose curve; in most records, active means well fitted curve in the direction sought with a large enough effect; inconclusive means small, poorly fitted or top-dose-only effect, or another doubt; inactive means no such curve, though single readings can be large; an effect the other way counts as inactive or inconclusive. On the % scale 0 is the no-effect control and ±100 the full control effect.

Results for CCCCN1C(=O)C(CC(=O)NCC2CCCCC2)CC(C(=O)N(C)C)=C1C (stereo not drawn) ?
DT40 TDP1 no CPT: -18%; Six1-Eya2 inh: 1; TDP1 cell CPT: 4%; IL-1B inflam inh: 9; CtBP-E1A inh: 4

How did O=C(CCN1CCN(C(c2ccccc2)c2ccccc2)CC1)N/N=C/c1ccc(O)cc1O do in these assays?
DT40 TDP1 no CPT: 5.2µM*; Six1-Eya2 inh: -11; TDP1 inh: 11%; TDP1 cell CPT: 6.5µM*; IL-1B inflam inh: 82; CtBP-E1A inh: -73*

What do the screens show for `O=C1CCC[C@@H]2C[C@@]3(C[C@@H]4CCN1[C@H]24)Nc1cc([N+](=O)[O-])ccc1NC3=NC1CCCCC1`?
DT40 TDP1 no CPT: 11µM*; Six1-Eya2 inh: -3; TDP1 cell CPT: 26µM*; IL-1B inflam inh: -11; CtBP-E1A inh: -1

What do the screens show for `O=C(O)c1ccccc1Sc1c([N+](=O)[O-])cc(C(F)(F)F)cc1[N+](=O)[O-]`?
DT40 TDP1 no CPT: inconclusive; Six1-Eya2 inh: -12; TDP1 inh: 3%; TDP1 cell CPT: inconclusive; IL-1B inflam inh: -67*

What do the screens show for `COc1ccc(C=C2CCc3ccccc3C2=O)cc1`?
DT40 TDP1 no CPT: inconclusive; Six1-Eya2 inh: -1; TDP1 cell CPT: inconclusive; IL-1B inflam inh: 1; CtBP-E1A inh: 4

How did O=C(Nc1nc2n(n1)C(c1ccc(F)cc1)C=C(c1ccc(Cl)cc1)N2)c1ccc([N+](=O)[O-])cc1 (stereo not drawn) do in these assays?
DT40 TDP1 no CPT: 5.2µM*; TDP1 inh: 9%; TDP1 cell CPT: 5.8µM*

Results for Nc1c(N=O)c(=O)[nH]c(=O)n1-c1ccccc1 ?
DT40 TDP1 no CPT: 1%; Six1-Eya2 inh: -11; TDP1 cell CPT: -7%; IL-1B inflam inh: 5; CtBP-E1A inh: 4

Results for CCN(CC)C(=O)c1ccc(/C=C/c2c[nH]c3ccccc23)[n+](C)c1 ?
DT40 TDP1 no CPT: inconclusive; Six1-Eya2 inh: -8; TDP1 inh: 6%; TDP1 cell CPT: -25%; IL-1B inflam inh: 5; CtBP-E1A inh: 3

What do the screens show for `COc1cc(CN2CCCCCC2)cc(OC)c1O`?
DT40 TDP1 no CPT: 3%; Six1-Eya2 inh: 7; TDP1 cell CPT: -9%; IL-1B inflam inh: -1

What do the screens show for `CN(Cc1ccc(Cl)cc1Cl)C(=O)c1cc(=O)c2ccccc2o1`?
DT40 TDP1 no CPT: 23µM*; Six1-Eya2 inh: -9; TDP1 inh: 7%; TDP1 cell CPT: inconclusive; IL-1B inflam inh: -13; CtBP-E1A inh: -4

What do the screens show for `CCCCNC(=O)c1nc(-c2ccncc2)oc1-c1ccc(OC(F)(F)F)cc1`?
DT40 TDP1 no CPT: 10%; Six1-Eya2 inh: -4; TDP1 cell CPT: 28%; IL-1B inflam inh: 45; CtBP-E1A inh: 4

What do the screens show for `CCOC(=O)c1ccc(NC(=S)NCCc2ccccc2F)cc1`?
DT40 TDP1 no CPT: 23µM*; Six1-Eya2 inh: -3; TDP1 inh: 5%; TDP1 cell CPT: inconclusive; IL-1B inflam inh: 72; CtBP-E1A inh: -9

Results for CCCCN(C(=O)CCCSc1nc2ccccc2[nH]1)c1c(N)n(Cc2ccccc2)c(=O)[nH]c1=O ?
DT40 TDP1 no CPT: -3%; Six1-Eya2 inh: 3; TDP1 inh: 2%; TDP1 cell CPT: 6%; IL-1B inflam inh: -90*; CtBP-E1A inh: 18

Results for CN1/C(=C/C(=O)COC(=O)C2COc3ccccc3O2)C(C)(C)c2ccccc21 (stereo not drawn) ?
DT40 TDP1 no CPT: 21µM*; Six1-Eya2 inh: -8; TDP1 cell CPT: 26µM*; IL-1B inflam inh: 10; CtBP-E1A inh: 4

Results for COc1ccc(C(=O)N(Cc2ccccc2)c2cccc(C)c2)c(OC)c1OC ?
DT40 TDP1 no CPT: inconclusive; Six1-Eya2 inh: -2; TDP1 inh: 2%; TDP1 cell CPT: inconclusive; IL-1B inflam inh: -10; CtBP-E1A inh: 5
